Data taken from PubChem BioAssay AID651930 (Southern Research Specialized Biocontainment Screening …, 2012).
Active and inactive are the calls of the source. How the calls were made is not given here.

Assay: Vero 76 cell cytotoxicity, dose response, cytotoxicity control for VEEV inhibitor project, set 9 (AID 651930)
Details: Vero 76 cytotoxicity; series mostly up to 25 µM

Compound | viability | outcome
COc1ccc(NC(=O)c2cc([N+](=O)[O-])ccc2N=C2CN(C)CCN2C)cc1 | 90.4% [at 5 µM] (inactive) | 
CN1CCN(C)C(=Nc2ccc([N+](=O)[O-])cc2C(=O)Nc2ccccc2)C1 |  | inactive
O=c1nc(Nc2ccc(OCc3ccccc3)cc2)sc2ncc(F)cc12 |  | inactive
CCN1CCN(Cc2nc3ncc([N+](=O)[O-])cc3c(=O)n2-c2ccccc2)CC1 |  | inactive
O=c1c2cc([N+](=O)[O-])ccc2nc(CN2CCNCC2)n1-c1ccsc1 |  | inactive
CCN1CCN(CC2Nc3ccc([N+](=O)[O-])cc3C(=O)N2c2ccccc2F)CC1 (stereo not given) |  | inactive
COc1ccccc1-n1c(CN2CCNCC2)nc2ccc([N+](=O)[O-])cc2c1=O |  | inactive
CCN1CCN(C)CC1=Nc1ccc([N+](=O)[O-])cc1C(=O)Nc1ccccc1 |  | inactive
CCN1CCN(c2nc3ccc([N+](=O)[O-])cc3c(=O)n2-c2ccccc2)CC1 |  | inactive
CN(C)c1ccc(-n2c(CN3CCNCC3)nc3ccc([N+](=O)[O-])cc3c2=O)cc1 |  | inactive
O=c1nc(Nc2cccc(OCc3ccccc3)c2)sc2ncccc12 |  | inactive
O=c1nc(Nc2ccccc2OCc2ccccc2)sc2ncccc12 |  | inactive
COc1ccc(-n2c(CN3CCNCC3)nc3ccc([N+](=O)[O-])cc3c2=O)cc1 |  | inactive
O=C1CN(Cc2nc3ccc([N+](=O)[O-])cc3c(=O)n2-c2ccccc2F)CCN1 |  | inactive
O=c1nc(Nc2ccc(OCc3ccccc3)cc2)sc2ncccc12 |  | inactive
CCN1CCN(Cc2nc3ccc([N+](=O)[O-])cc3c(=O)n2-c2ccccc2F)CC1 |  | inactive
COc1cccc(-n2c(CN3CCNCC3)nc3ccc([N+](=O)[O-])cc3c2=O)c1 |  | inactive
CCN1CCN(Cc2nc3ccc(-c4nn[nH]n4)cc3c(=O)n2-c2ccccc2)CC1 |  | inactive
CCN1CCN(Cc2nc3ccc(-c4cccnc4)cc3c(=O)n2-c2ccccc2)CC1 |  | inactive
CN1CCN(C)C(=Nc2ccc(F)cc2C(=O)Nc2ccccc2)C1 |  | inactive
